Each structure is given as a SMILES string. The source made the active and inactive calls.

This passage reports composite z-score, composite Z-score and z-score results from PubChem BioAssay.

Assay [1] concerns the target Albumin (Bos taurus) (UniProt P02769). Briefly: bovine serum albumin binders on microarray, profiling panel, artefact control for SMM control protein annotation, biochemical, small-molecule microarray, Alexa647 label, 635/667 nm fluorescence (AID 1118).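 Also: score merges 667 nm emission intensity and signal-to-noise per printed compound spot.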 The conditions noted are these: BSA-A647 binding, fluorescence 635 nm, higher = more signal.
The nature of assay [2]: small-molecule microarray binders of probe aXIP, primary screen, biochemical, NeuroSMM set, 635/667 nm fluorescence (AID 1119).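 Also: probe is the protein aXip251-270 applied at 1 µg/mL to compound-printed slides; binding of probe to printed compounds measured as 667 nm fluorescence plus signal to noise.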 The following applies: higher = more signal, called active from +8 up or from −8 down.
Assay [3] in a line: small-molecule binders of probe aNOTCH3, primary screen, biochemical, small-molecule microarray, 635/667 nm fluorescence (AID 1120).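 Also: probe is a biotin-tagged antibody raised against NOTCH3 rather than NOTCH3 protein; score merges spot fluorescence near 667 nm with spot signal to noise.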 The following applies: higher = more signal.
Assay [4] in a line: small-molecule binders of probe aNOTCH2, primary screen, biochemical, small-molecule microarray, 635/667 nm fluorescence (AID 1121).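 Also: score merges feature fluorescence read at 667 nm with its signal to noise.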 The following applies: higher = more signal.
The target in assay [5] is Carbonic anhydrase 2 (Homo sapiens) (UniProt P00918). Nature of the assay: CAII small-molecule binders, profiling panel, biochemical, small-molecule microarray, Alexa647-labelled CAII (AID 1122). The conditions noted are these: CAII-A647 binding fluorescence, higher = more signal.
The nature of assay [6]: COS7 lysate on small-molecule microarray, probe aHis, 635 nm (AID 1123).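 Also: z-score combines 667nm fluorescence intensity with signal-to-noise per printed compound spot.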 The conditions noted are these: COS7 cell lysate, fluorescence, higher = more signal.
Assay [7] is described as follows: compound binding in COS7 lysate, probe aLAP1, primary screen, cell lysate, small-molecule microarray (AID 1124).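 Also: lysate comes from COS7 cells expressing LAP1 and is applied at 0.3 µg/mL; score merges spot fluorescence near 667 nm with signal-to-noise over triplicate slides.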 The conditions noted are these: probe aLAP1, fluorescence, higher = more signal.
Assay [8] deals with Sam68 (KHDRBS1). Briefly: Sam68 small-molecule binders, primary screen, biochemical, small-molecule microarray, 635 nm fluorescence (AID 1125).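 Also: score merges 667 nm channel intensity with signal to noise over triplicate slides.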 The conditions noted are these: small-molecule microarray binding, higher = more signal.
Assay [9] concerns Chordin-like protein 2 (CHRDL2). Nature of the assay: CHRDL2 small-molecule binders, primary screen, biochemical, small-molecule microarray, 635 nm fluorescence (AID 1126).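 Also: printed compound slides probed with Chrdl2 protein at 4 µg/mL for 1 h at 4 C; score merges 667 nm emission intensity with signal to noise over three replicate slides.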 The following applies: small-molecule microarray binding, fluorescence 635 nm; higher = more signal.
In assay [10] the target is Concanavalin-A (Canavalia ensiformis) (UniProt P02866). Nature of the assay: ConA small-molecule binders, primary screen, artefact control for SMM control protein annotation, biochemical, small-molecule microarray, Alexa647 label, 635 nm (AID 1127).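 Also: z combines 667 nm emission intensity with signal-to-noise across three replicate slides.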 The following applies: ConA-A647 binding fluorescence, higher = more signal.
The nature of assay [11]: anti-His antibody binders, primary screen, artefact control for SMM control protein annotation, biochemical, small-molecule microarray, 635 nm fluorescence (AID 1128).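 Also: score merges feature fluorescence with signal-to-noise for each printed compound spot.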 The conditions noted are these: anti-His Alexa647 antibody binding, higher = more signal.
Assay [12] has as its system Human papillomavirus type 1a E7 protein (residues 1-88). Briefly: HPV1a E7 small-molecule binders, primary screen, biochemical, small-molecule microarray, residues 1-88, 635 nm (AID 1129). The following applies: small-molecule microarray binding, fluorescence 635 nm; higher = more signal.
Assay [13] addresses Focal adhesion kinase 1 (Homo sapiens) (UniProt Q05397). Nature of the assay: small-molecule microarray binders of FAK, primary screen, biochemical, 635/667 nm fluorescence, BSA, DTT (AID 1130).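 Also: composite of spot emission at 667 nm and signal to noise over triplicate slides.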 The conditions noted are these: PTK2 binding, 635 nm fluorescence, higher = more signal.
The test system of assay [14] is Fibrinogen (Alexa647-labelled). Briefly: fibrinogen binders on compound microarrays, profiling panel, artefact control for SMM control-protein annotation, biochemical, small-molecule microarray, 635/667 nm fluorescence (AID 1131).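 Also: z-score merges 667 nm fluorescence with per-spot signal-to-noise over triplicate slides.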 The following applies: fibrinogen-A647 binding fluorescence, higher = more signal.
Assay [15] deals with Follistatin (Homo sapiens) (UniProt P19883). Nature of the assay: follistatin binders on small-molecule microarrays, primary screen, biochemical, small-molecule microarray, 635/667 nm fluorescence (AID 1132). The following applies: FST binding, 635 nm fluorescence, higher = more signal.
The target of assay [16] is Fibroblast growth factor 2 (Homo sapiens) (UniProt P09038). Briefly: FGF2 binders on small-molecule microarrays, primary screen, biochemical, small-molecule microarray, 635/667 nm fluorescence (AID 1133). The following applies: small-molecule microarray binding, FGF2, fluorescence 635/667; higher = more signal.
A short description of assay [17]: mitochondrial membrane potential change in A549 cells, profiling panel, cell-based, JC-1 fluorescence, basal, 24 h, 100 nL (AID 1138).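 Also: A549 lung adenocarcinoma cells under basal conditions with no added stimulus; test concentration not given here.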 The conditions noted are these: higher = more signal.
For assay [18], the system named is Lefty1. Nature of the assay: Lefty1 binders on small-molecule microarrays, primary screen, biochemical, small-molecule microarray, 635/667 nm fluorescence (AID 1139). The following applies: small-molecule microarray binding, fluorescence 635/667; higher = more signal.
In assay [19] the test system is wheat germ agglutinin (Triticum aestivum), Alexa647-labelled. Nature of the assay: wheat germ agglutinin binders on compound microarrays, profiling panel, artefact control for SMM control-protein annotation, biochemical, small-molecule microarray, 635/667 nm fluorescence (AID 1140).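 Also: score merges 667 nm feature emission with signal to noise over triplicate slides.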 The conditions noted are these: WGA-A647 binding, 635 nm fluorescence, higher = more signal.

Assay [20] deals with Luciferin 4-monooxygenase (Photinus pyralis) (UniProt P08659). Briefly: firefly luciferase enzyme inhibitors, primary screen, biochemical, luminescence, purified enzyme, 2006 set (AID 1141).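 Also: cell-free assay with purified firefly luciferase at 100 ng per well in PBS; test concentration not given here.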 The conditions noted are these: SteadyGlo luminescence, 30 min, higher = more signal, called active from +8 up or from −8 down.
Luciferin 4-monooxygenase (Photinus pyralis), sequence (P08659 whole entry, looked up): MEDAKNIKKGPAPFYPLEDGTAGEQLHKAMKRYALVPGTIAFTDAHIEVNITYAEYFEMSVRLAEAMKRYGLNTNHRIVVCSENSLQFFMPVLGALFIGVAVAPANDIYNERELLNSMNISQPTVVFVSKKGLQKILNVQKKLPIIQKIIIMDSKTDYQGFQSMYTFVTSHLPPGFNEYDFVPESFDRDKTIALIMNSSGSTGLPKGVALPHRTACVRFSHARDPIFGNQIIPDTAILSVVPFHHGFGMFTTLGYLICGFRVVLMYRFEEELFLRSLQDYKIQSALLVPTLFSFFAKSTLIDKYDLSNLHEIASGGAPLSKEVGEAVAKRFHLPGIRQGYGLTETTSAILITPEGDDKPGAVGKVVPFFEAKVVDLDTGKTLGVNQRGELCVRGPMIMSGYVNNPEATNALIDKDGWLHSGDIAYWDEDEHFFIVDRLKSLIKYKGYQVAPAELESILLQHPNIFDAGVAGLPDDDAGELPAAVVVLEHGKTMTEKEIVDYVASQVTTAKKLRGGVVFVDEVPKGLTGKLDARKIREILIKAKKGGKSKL

Fibroblast growth factor 2 (Homo sapiens), sequence (P09038 whole entry, looked up): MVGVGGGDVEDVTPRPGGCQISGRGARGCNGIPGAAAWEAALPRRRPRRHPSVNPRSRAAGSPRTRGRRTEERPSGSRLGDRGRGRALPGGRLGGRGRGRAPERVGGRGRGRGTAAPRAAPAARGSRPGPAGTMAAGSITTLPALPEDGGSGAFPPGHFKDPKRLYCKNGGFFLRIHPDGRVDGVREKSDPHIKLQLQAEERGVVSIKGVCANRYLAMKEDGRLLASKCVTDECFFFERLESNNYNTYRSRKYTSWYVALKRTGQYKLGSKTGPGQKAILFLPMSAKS
Follistatin (Homo sapiens), sequence (P19883 whole entry, looked up): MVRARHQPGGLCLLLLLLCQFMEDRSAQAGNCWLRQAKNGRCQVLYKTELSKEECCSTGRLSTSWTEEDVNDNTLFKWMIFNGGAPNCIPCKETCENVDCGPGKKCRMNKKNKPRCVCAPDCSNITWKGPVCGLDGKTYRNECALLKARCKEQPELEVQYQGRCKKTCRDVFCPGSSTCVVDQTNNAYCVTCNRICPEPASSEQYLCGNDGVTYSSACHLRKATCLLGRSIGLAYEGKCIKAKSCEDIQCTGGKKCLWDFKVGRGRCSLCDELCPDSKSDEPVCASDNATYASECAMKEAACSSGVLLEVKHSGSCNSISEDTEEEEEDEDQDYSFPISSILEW
Albumin (Bos taurus), sequence (P02769 whole entry, looked up): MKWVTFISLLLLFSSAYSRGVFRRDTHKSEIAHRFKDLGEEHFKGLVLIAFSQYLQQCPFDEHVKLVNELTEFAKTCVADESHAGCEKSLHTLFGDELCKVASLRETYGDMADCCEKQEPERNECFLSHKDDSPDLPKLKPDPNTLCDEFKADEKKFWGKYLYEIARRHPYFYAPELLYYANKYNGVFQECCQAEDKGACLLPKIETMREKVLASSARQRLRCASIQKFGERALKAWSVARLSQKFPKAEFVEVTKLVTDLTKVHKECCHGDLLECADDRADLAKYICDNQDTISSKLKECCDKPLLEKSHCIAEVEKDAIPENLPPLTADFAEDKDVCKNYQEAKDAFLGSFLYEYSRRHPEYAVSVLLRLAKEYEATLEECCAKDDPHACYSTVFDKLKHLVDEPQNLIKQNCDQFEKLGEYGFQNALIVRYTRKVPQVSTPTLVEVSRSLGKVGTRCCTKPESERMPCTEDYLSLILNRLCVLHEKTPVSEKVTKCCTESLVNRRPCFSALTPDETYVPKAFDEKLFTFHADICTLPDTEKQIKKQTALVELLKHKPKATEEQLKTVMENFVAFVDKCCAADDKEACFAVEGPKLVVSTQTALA
Focal adhesion kinase 1 (Homo sapiens), sequence (Q05397 whole entry, looked up): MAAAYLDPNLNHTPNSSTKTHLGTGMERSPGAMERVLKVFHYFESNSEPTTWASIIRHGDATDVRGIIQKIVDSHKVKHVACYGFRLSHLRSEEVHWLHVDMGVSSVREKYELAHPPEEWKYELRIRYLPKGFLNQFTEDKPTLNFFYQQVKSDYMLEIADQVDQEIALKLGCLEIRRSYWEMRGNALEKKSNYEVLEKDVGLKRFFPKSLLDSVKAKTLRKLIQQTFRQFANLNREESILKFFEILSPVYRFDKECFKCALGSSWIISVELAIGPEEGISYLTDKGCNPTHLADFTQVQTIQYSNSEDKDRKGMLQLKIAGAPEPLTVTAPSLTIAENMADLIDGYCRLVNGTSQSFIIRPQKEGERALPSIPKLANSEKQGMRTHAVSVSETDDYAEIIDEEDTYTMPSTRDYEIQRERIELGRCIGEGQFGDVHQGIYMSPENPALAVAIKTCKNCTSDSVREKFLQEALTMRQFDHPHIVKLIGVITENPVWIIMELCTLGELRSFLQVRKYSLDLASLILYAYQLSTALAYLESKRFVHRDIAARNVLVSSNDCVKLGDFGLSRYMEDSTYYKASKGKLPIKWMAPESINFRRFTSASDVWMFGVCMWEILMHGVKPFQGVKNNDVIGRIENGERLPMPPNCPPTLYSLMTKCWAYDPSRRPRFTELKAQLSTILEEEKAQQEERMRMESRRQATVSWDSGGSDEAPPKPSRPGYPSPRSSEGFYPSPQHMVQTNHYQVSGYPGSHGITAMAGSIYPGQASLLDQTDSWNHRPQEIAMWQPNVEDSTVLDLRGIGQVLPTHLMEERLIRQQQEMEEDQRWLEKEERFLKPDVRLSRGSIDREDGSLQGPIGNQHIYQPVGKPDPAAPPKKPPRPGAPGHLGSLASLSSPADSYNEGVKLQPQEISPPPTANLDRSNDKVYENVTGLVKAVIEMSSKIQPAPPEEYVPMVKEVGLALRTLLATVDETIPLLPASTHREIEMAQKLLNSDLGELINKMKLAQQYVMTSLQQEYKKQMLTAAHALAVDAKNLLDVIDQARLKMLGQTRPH
Concanavalin-A (Canavalia ensiformis), sequence (P02866 whole entry, looked up): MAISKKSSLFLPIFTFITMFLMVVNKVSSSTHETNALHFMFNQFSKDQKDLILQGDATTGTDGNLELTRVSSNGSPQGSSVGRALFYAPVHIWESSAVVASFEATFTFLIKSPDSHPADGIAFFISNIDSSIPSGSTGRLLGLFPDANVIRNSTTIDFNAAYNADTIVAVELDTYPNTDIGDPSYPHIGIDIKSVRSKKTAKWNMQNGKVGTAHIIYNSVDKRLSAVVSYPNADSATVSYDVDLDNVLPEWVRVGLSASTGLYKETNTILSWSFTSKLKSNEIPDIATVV

On to `CO[C@@H]1COC(=O)CC=C[C@@H](C)COC(=O)[C@H](COCc2ccccc2)NC(=O)CC=C[C@H]1C`, for which the composite z-score in assay [1] is -1.2; in [3], -0.111; in assay [4], -0.108; in assay [5] it was -0.788; in assay [6] it was -0.843; in [7] it was 0.864. Also, the composite z-score in [8] is -0.597; in assay [9] it was 1.48; in assay [10] it was -2.62; in [11] it was -0.105; in assay [12], -1.04; in assay [13], -0.765. Further, the composite z-score in assay [14] was -1.55; in assay [15], 1.24; in assay [16] it was 1.73; in [18], 1.57; in assay [19], -0.672. Besides, the composite Z-score in assay [2] was 1.13 (inactive). In addition, the z-score in assay [17] is -0.378; in assay [20] it was -0.336 (inactive).

Consider `COc1ccc(O[C@H]2C=C[C@@H](c3ccccc3)O[C@@H]2CON=C[C@@H](C)[C@H](OCc2ccccc2)C(C)C)cc1`, for which the composite z-score in assay [1] is -0.136; in [3], -0.245; in [4], -0.198; in assay [5], -0.89; in [6] it was -0.53; in assay [7], -0.419. Moreover, the composite z-score is -1.67 in assay [8]; -0.163 in assay [9]; -0.409 in assay [10]; 0.901 in assay [11]; -1.26 in assay [12]; -0.302 in [13]. Moreover, the composite z-score in [14] was -1.41; in assay [15] it was -0.675; in assay [16] it was -0.76; in assay [18], -0.214; in assay [19], 0.12. In assay [2], the composite Z-score is -0.236 (inactive). Further, the z-score in assay [17] was 1.96; in assay [20], 0.0017 (inactive).

Consider `C=CC[C@@H]1C=C[C@H](ON=Cc2ccc(C(=O)N3[C@H](c4ccc(C)cc4)[C@@H](C)CC[C@H]3C(=O)OC)cc2)[C@@H](CO)O1`, for which the composite z-score in assay [1] is 0.36; in [3], -0.0971; in [4] it was -0.132; in assay [5] it was -0.0234; in assay [6], 0.556; in assay [7], 0.116. The composite z-score was 0.632 in [8]; 0.714 in assay [9]; -0.404 in assay [10]; -0.672 in [11]; 0.973 in assay [12]; 0.181 in [13]. Further, the composite z-score in [14] was determined as 0.302; in assay [15] it was 0.333; in [16] it was 0.646; in [18], 0.387; in [19], 0.0608. Also, the composite Z-score in [2] is 0.0811 (inactive). Besides, the z-score in assay [17] was -0.154; in assay [20], 1.27 (inactive).

On to `O=C1[C@H]2[C@H]3[C@H](O)[C@H](O)CC(=NO[C@@H]4O[C@H](CO)[C@@H](O)[C@H](O)[C@H]4O)[C@@H]3CC[C@H]2C(=O)N1c1ccc(F)cc1F`, for which the composite z-score in [1] was 0.241; in assay [3], -0.0612; in assay [4], -0.104; in [5], -0.0947; in assay [6], -0.0596; in [7], 0. Also, the composite z-score was 0.465 in [8]; 0.426 in [9]; 0.262 in assay [10]; 0.537 in [11]; 0.534 in assay [12]; -0.33 in assay [13]. Further, the composite z-score in assay [14] was 0.273; in [15] it was 0.438; in assay [16] it was 0.209; in assay [18], 0.386; in assay [19], 0.0553. For the same molecule, in [2], the composite Z-score is -0.836 (inactive). For the same molecule, the z-score in assay [17] was 0.242; in [20], 0.523 (inactive).

As for `Cc1cc(C)c(-c2cc([C@H](C)ON=C3[C@H]4CCn5c(=O)n(-c6ccccc6)c(=O)n5[C@H]4[C@H](O)[C@@H]4O[C@H]34)on2)c(C)c1`, the composite z-score was 0.652 in assay [1]; 0.125 in [3]; -0.205 in [4]; 0.311 in assay [5]; 0.486 in assay [6]; 0.0647 in [7]. Moreover, the composite z-score in assay [8] is 0.416; in assay [9], 0.231; in assay [10], 0.706; in assay [11] it was -0.286; in assay [12], 0.748; in assay [13], 0.422. In addition, the composite z-score in assay [14] is 0.382; in assay [15] it was 0.692; in assay [16], 0.627; in assay [18], 0.652; in assay [19], -0.0095. In addition, the composite Z-score in assay [2] is -0.853 (inactive). For the same molecule, the z-score in assay [17] is 1.32; in assay [20], 0.154 (inactive).
